Source: PubChem BioAssay
Rows were chosen to be rich in hits. Some 16% of all compounds tested hit in one or more screens of this group.
TDP1 inh: qHTS Assay for Inhibitors of Tyrosyl-DNA Phosphodiesterase (TDP1); hit rate 0.28% among 350,000; recombinant TDP1, AlphaScreen DNA substrate cleavage; Potency, µM (top dose mostly 130 µM), inactives show at the highest dose activity change, negative = inhibition, hits mostly inhibitors; AID 485290, 2010; also: potency is read from the fitted curve at half-maximal effect; % is scaled to controls: 0 for no effect and ±100 for the full control effect; nearly all actives have a fitted effect of over 40% in size
Target sequence (Q9NUW8 whole entry, looked up): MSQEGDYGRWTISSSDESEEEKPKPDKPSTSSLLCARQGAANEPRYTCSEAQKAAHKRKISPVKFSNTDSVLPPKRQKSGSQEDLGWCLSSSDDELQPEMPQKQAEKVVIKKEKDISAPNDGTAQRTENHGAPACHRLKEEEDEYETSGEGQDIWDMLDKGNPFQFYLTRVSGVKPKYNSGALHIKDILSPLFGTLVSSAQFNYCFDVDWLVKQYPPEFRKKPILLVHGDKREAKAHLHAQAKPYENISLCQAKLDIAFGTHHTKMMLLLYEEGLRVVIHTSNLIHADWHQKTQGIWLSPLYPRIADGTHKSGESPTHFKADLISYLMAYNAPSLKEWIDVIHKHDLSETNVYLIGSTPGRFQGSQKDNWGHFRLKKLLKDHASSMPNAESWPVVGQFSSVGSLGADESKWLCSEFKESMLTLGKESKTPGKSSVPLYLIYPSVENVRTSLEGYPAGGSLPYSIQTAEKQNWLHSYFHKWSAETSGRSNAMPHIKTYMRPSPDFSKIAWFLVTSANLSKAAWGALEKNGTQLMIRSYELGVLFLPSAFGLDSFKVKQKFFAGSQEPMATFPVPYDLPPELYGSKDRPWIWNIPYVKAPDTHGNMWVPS
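Signal: AlphaScreen proximity between streptavidin donor and anti-FITC acceptor beads on intact substrate. Reaction: Tdp1 1 nM, substrate 15 nM final, 5 min RT after 15 min compound preincubation.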
DT40 TDP1 no CPT: qHTS for Inhibitors of human tyrosyl-DNA phosphodiesterase 1 (TDP1): qHTS in cells in absence of CPT; Potency, µM (highest dose often 46.2 µM), for inactives: at the top dose activity change, negative = growth inhibition, most hits filed as inhibitors; DT40 Tdp1-/- hTDP1 cells, no CPT, ATP luminescence, 48 h; hit rate 15% among 420,000; AID 686978, 2013; also: potency is read from the fitted curve at half-maximal effect; % is scaled to controls: 0 for no effect and ±100 for the full control effect; nearly all actives have a fitted effect of over 55% in size
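Camptothecin absent (DMSO only). Human TDP1-complemented DT40 knockout cells, 400 cells/well, 37 °C for minimum 48 hr; ATP measured via CellTiter-Glo, 30 min dark incubation, luminescence.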
uPA surface inh: qHTS for Inhibitors of Cell Surface uPA Generation | hit rate 0.31% among 330,000 | cell surface uPA generation assay, qHTS | AID 540303, 2011 | Potency, µM (doses to about 38.3 µM), for the others: at the highest dose activity change, negative = inhibition, hits mostly inhibitors; active = well fitted inhibition curve with a large enough effect; inconclusive = small, poorly fitted or top-dose-only effect; inactive = no such curve, though single readings can be large or run the other way; tested in mouse RAW 264.7 cells; also: potency is read from the fitted curve at half-maximal effect; % is scaled to controls: 0 for no effect and ±100 for the full control effect; nearly all actives have a fitted effect of over 55% in size
TDP1 cell CPT: qHTS for Inhibitors of human tyrosyl-DNA phosphodiesterase 1 (TDP1): qHTS in cells in presence of CPT; Potency, µM (top dose mostly 46.2 µM), for inactives: top-dose activity change, negative = growth inhibition, most hits filed as inhibitors; AID 686979, 2013; chicken DT40 Tdp1-/-;hTDP1 cells + 20 nM CPT, ATP luminescence, 48 h; hit rate 12% among 420,000; also: potency is read from the fitted curve at half-maximal effect; % is scaled to controls: 0 for no effect and ±100 for the full control effect; nearly all actives have a fitted effect of over 55% in size
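Cell growth measured by CellTiter-Glo luminescence after a minimum 48 h, 37 C compound exposure with 20 nM CPT in Tdp1-knockout DT40 cells stably expressing hTDP1, seeded 400/well; qHTS titration format.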
miR-21 reporter: qHTS Assay for Modulators of miRNAs and/orActivators of miR-21. HeLa miR-21 FLuc reporter, luciferase, 48 h. 340,000 tested, under 10 active. Potency, µM (series often up to 38.3 µM), for the others: at the highest dose activity change, positive = activation, hits mostly activators. AID 2288, 2010;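 also: % of control where 0% means no effect; miR-21 action dims this reporter so a rising signal means less miR-21 action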
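Using DMEM plus 10% FBS, HeLa miR-21-FLuc cells are incubated with test compounds (final up to about 40uM) for 48 hours; firefly luciferase signal is then imaged following reagent-mediated lysis.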
* marks the source's active call; other numbers are inactive results; ? = inconclusive; . = not tested or not shown; [ ] = dose if it differs, or a comment. Unless noted, calls follow the shape of the dose curve; as a rule, active = well fitted curve in the direction sought with a large enough effect; inconclusive = small, poorly fitted or top-dose-only effect, or another doubt; inactive = no such curve, though single readings can be large; an effect the other way counts as inactive or inconclusive.

SMILES	TDP1 inh	DT40 TDP1 no CPT	uPA surface inh	TDP1 cell CPT	miR-21 reporter
Fc1ccc(-n2ncc3c(Nc4ccc5c(c4)OCCO5)ncnc32)cc1	5.2%	29.1µM*	.	13µM*	-13.2%
C=CCNC(=O)C1CC(=O)N(c2ccc(C)cc2)C1 (centres undefined)	-3.9%	19.1%	6.1%	1.2%	-4.0%
CCOc1ccc(CCN2C(=O)C(=O)N([C@@H](CC(C)C)CN3CCC[C@H]3CN3C(=O)C(=O)NC[C@@H]3Cc3ccccc3)C[C@@H]2Cc2ccccc2)cc1	.	16.4µM*	.	16.4µM*	.
CCCn1c2ccc(C)cc2c2nnc(SCCN3CCOCC3)nc21	.	16.4µM*	-14.2%	?	3.0%
CC(C)Cn1nc(NC(=O)c2cccs2)c2cc3ccccc3nc21	-12.3%	8.2µM*	-9.2%	?	2.4%
CCc1nn2c(=O)cc(COC(=O)c3cccc(NC(=O)c4cccs4)c3)nc2s1	-1.2%	14.6µM*	.	?	-9.0%
CCOC(=O)c1cnc2c(F)ccc(F)c2c1Sc1ccccc1	4.1%	?	-8.5%	-48.7%	0.0%
CC(/C=C/c1ccco1)=N/NC(=O)Cc1cccs1	3.1%	3.98µM*	-5.3%	7.08µM*	-18.3%
CCOc1ccc(CCNC(=O)CCn2cccc2)cc1OCC	2.9%	-19.7%	0.3%	-10.8%	-2.3%
CCOC(=O)c1sc2ccccc2c1S(=O)(=O)N1CCN(c2cc(C)ccc2C)CC1	0.6%	?	.	?	3.7%
COc1cc(/C=C2\CC/C(=C\c3ccc(OCCO)c(OC)c3)C2=O)ccc1OCCO	2.4%	23.1µM*	-15.2%	?	-6.5%
COc1cccc(OC)c1C(=O)Nc1ccc2nc(C)c(C)nc2c1	2.3%	6.1%	1.6%	5.1%	-31.4%
Cc1ccc(C)c(NC(=S)NCc2cccs2)c1	5.1%	29.1µM*	-4.3%	?	-2.7%
CC12CCC=CC1=C(C=O)C1C2CCC2(C)C(O)CCC12 (centres undefined)	.	25.9µM*	-3.2%	?	.
CCN(CC)c1ccc2cc(C(=O)c3cccs3)c(=O)oc2c1	.	?	.	18.4µM*	.
Cc1ccc(OCCN2CCN(C(=O)CCC(=O)Nc3nnc(C(C)C)s3)CC2)cc1	2.9%	23.1µM*	-4.2%	?	16.7%
COCCNC(=O)C1(C)CCCN(C(=O)CCc2ccccc2)C1 (centres undefined)	.	-5.4%	.	-17.6%	.
O=C(CN1CCCCC1)N1CCCc2c1c(=O)oc1ccc(OCc3ccccc3)cc21	4.7%	?	-5.0%	?	0.6%
COc1ccc(OC)c(C(c2nnnn2CCc2ccccc2)N2CCC(C(N)=O)CC2)c1 (centres undefined)	3.0%	0.0%	1.8%	-24.3%	1.0%
CC(=O)N1c2ccccc2Sc2ccccc21	.	-29.7%	6.0%	-4.5%	-5.9%
CCCCCCCCN1C(=O)[C@H](CC(=O)N2CCN(C(=O)c3ccco3)CC2)C[C@@]2(C(=O)OC)CCCCC=C12	.	23.1µM*	.	?	.
CCOc1ccc(N(CC(=O)Nc2ccc(OC)cc2)S(=O)(=O)c2c(C)noc2C)cc1	3.7%	?	4.2%	-21.6%	-3.7%
Cc1ccccc1C(=O)NCCSc1ccccc1	2.0%	-9.3%	5.6%	0.1%	-55.5%
COc1ccccc1CNC(=O)c1cc(-c2ccccc2)nn1CC1CC(c2cccnc2)=NO1 (centres undefined)	.	?	9.4%	?	.
CCN(CC)C(=O)c1sc2c(c1C)c(=O)n(-c1ccccc1)c(=O)n2CC(=O)Nc1ccc(C)cc1C	-2.5%	-4.7%	.	?	4.0%
CCCCCn1c(=O)[nH]c2cc(C(=O)NCc3ccc4c(c3)OCO4)ccc2c1=O	4.9%	-16.1%	2.1%	-8.7%	-3.4%
